High-throughput results as filed in PubChem BioAssay.
Hits are enriched below; roughly 3.9% of the tested compounds scored in any of these assays.
TROY NFkB inh = inhibitors of TROY-dependent NF-kB signaling; inhibition, % at 10 µM; 0.98% of 360,000 active; Q293 LMP1-TROYcd NF-kB luciferase reporter, 4 h;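 active = compounds whose plate-normalised and pattern-corrected inhibition of the luciferase reporter signal at the single screening dose is 50% or more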
TWEAK Fn14 block = TWEAK-Fn14 signaling inhibition. AID 1159606. TWEAK-stimulated Fn14 reporter cells, luciferase luminescence, 8 h. inhibition, % at 10 µM. 2% of 360,000 active; in the data active = inhibition above about 50%
Peg3 prom inh = Peg3 promoter activity inhibition; HeLa PEG-Prom luciferase reporter, luminescence, overnight; inhibition, % at 20 µM; 1.7% of 360,000 active; AID 588405;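 active = inhibition of at least 50% at 20 µM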
CF NFkB block = inhibitors of cystic fibrosis induced NF-kB | KKLEB NF-kB-GFP reporter, PAF-induced, GFP fluorescence overnight | inhibition, % at 5 µM | 0.86% of 360,000 active;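 active = at least 50% inhibition at 5 µM, scaled per plate between neutral and stimulator controls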;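 also: PAF is a Pseudomonas aeruginosa culture filtrate used as stimulus; plate controls were PAF-stimulated DMSO wells for no effect and unstimulated DMSO wells for full effect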
HIF-2a inh = HIF-2a inhibition. 786-0 RCC cells HIF-2a reporter, luciferase luminescence, overnight. AID 624352. 0.72% of 360,000 active. inhibition, % at 18.8 µM;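 active = inhibition of the luminescence signal of 40% or more relative to plate controls, in a single-dose primary screen at 18.75 µM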
KKLEB tox = reduces viability of KKLEB cystic fibrosis airway cells; 0.36% of 360,000 active; KKLEB CF airway cells viability, ATPlite luminescence, overnight; hits give low values; cells stimulated with P. aeruginosa culture filtrate; activity change (cytotoxicity), % at 5 µM;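 active = corrected activity change at or below -50% at 5 µM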
* hit, by the source's call; / = no result shown.

SMILES | TROY NFkB inh | TWEAK Fn14 block | Peg3 prom inh | CF NFkB block | HIF-2a inh | KKLEB tox
CCOc1ccc(-c2nnc(-c3cccs3)o2)cc1OCC | -97.9 | -23.2 | -250.1 | -7.9 | -264.6 | 6.1
COCCCNC(=O)c1c(N)n(/N=C/c2cccs2)c2nc3ccccc3nc12 | -1.1 | 28.1 | 7.7 | -24.4 | -5.4 | 0.0
CC(=O)OC1CCC2C3CCC4OC(=O)CCC4C3CCC12C (configuration not stated) | 7.3 | -3.8 | 3.9 | -23.0 | -10.0 | 12.5
O=C(CC1CS(=O)(=O)CC1CC(=O)Nc1ccc2c(c1)OCCO2)Nc1ccc2c(c1)OCCO2 (configuration not stated) | -2.5 | 91.3* | 23.4 | -13.9 | 19.5 | -11.0
CC12C=CC(=O)C=C1C(F)CC1C3CCC(O)(C(=O)CO)C3(C)CC(O)C12F (configuration not stated) | 9.6 | -3.9 | -16.0 | 69.1* | 19.7 | 24.5
CCOC(=O)c1c(NC(C)=O)sc2c(OCCN(CC)CC)c(Br)ccc12 | -25.8 | -43.4 | 27.1 | -26.5 | -2.0 | -1.9
COc1ccc(/C=N/NC(=O)c2ccc3ccccc3c2)cc1OS(=O)(=O)c1ccc(NC(C)=O)cc1 | 36.8 | 52.4* | 61.5* | 61.1* | -13.8 | -13.4
COc1ccc(/C=N/n2c(=O)[nH]c3c([nH]c4ccc(Cl)cc43)c2=O)cc1CN1CCCCC1 | -9.7 | 6.2 | -5.8 | -12.5 | 9.2 | 13.2
NC(=S)NN=C1CSSC1 | -5.5 | -4.9 | 44.3 | 70.3* | -1.5 | 2.9
CCOc1ccc(NC(=S)Nc2ccc(Br)cc2Cl)cc1 | 57.5* | 17.6 | 2.9 | 6.5 | -20.3 | 1.2
O=C(NCc1ccccc1)c1cc(C2CCCN(C(=O)C3CC3)C2)on1 (configuration not stated) | -25.4 | -10.7 | -54.7 | 1.0 | -41.4 | -6.1
COc1ccc(NC2=C(C(C)=O)C(c3ccc(OC)c(OC)c3)C(C(C)=O)C(C)(O)C2)cc1 (configuration not stated) | 38.5 | 53.7* | 15.5 | -4.0 | 12.3 | 3.0
COc1ccc(N/C=C2\C(=O)CCc3c2oc2cc(Cl)c(O)c(Cl)c32)cc1 | 55.1* | -0.3 | 21.4 | -8.3 | 3.7 | -35.9
Cc1cc(=O)c(C(=O)c2ccccc2)c(C)o1 | 1.6 | 19.6 | 4.6 | 1.9 | 20.0 | 4.7
Cc1cccc(-c2nc(S(=O)(=O)c3ccc(F)cc3)c(NCCCN3CCOCC3)o2)c1 | -11.9 | 77.8* | 22.4 | 22.8 | 7.5 | -3.9
COc1cc(C2NC(=O)c3ccccc3O2)cc(OC)c1OC (configuration not stated) | -6.5 | -3.8 | 5.8 | 5.1 | 6.8 | -3.9
Cc1ccc(NC(=S)N2CCC(NC(=O)c3ccc(F)cc3)CC2)cc1C | -35.7 | -32.9 | 8.0 | -2.0 | 7.6 | 2.6
COc1cccc(C(=O)Oc2ccccc2/C=C\C(=O)c2cc3ccccc3o2)c1 | -67.1 | 43.2 | 104.9* | -0.6 | -120.6 | -13.0
COc1cc(C(O)c2nc(-c3cccc(F)c3)cs2)ccc1F (configuration not stated) | -38.9 | -7.3 | -83.6 | -33.3 | -80.3 | -7.2
CC1C/C(=C/c2cccs2)C(=O)/C(=C/c2cccs2)C1 (configuration not stated) | 4.4 | 10.6 | -22.4 | -3.2 | -77.3 | -5.7
CC(C)N1CCN(C2CSCCSC2)CC1CCO (configuration not stated) | 3.4 | 11.4 | 3.3 | -6.4 | 13.1 | 21.0
c1ccc(CN2CCC(Nc3nc(-c4ccccc4)nc4ccccc34)CC2)cc1 | -32.5 | 23.9 | 75.0* | -5.4 | 5.0 | -6.8
CC(=O)c1cccc(N(C(=O)c2ccco2)C(C(=O)NC2CCCC2)c2ccccc2F)c1 (configuration not stated) | -8.2 | 53.2* | -1.0 | -20.6 | 11.5 | 17.3
Cc1cccc(-n2c(SCC(=O)N3CCCC3)nc3n[nH]c(C)c3c2=N)c1 | 20.7 | -24.9 | 33.0 | 15.2 | -0.4 | -10.9
Cc1cc(COc2ccccc2O)on1 | / | 85.6* | -7.3 | -8.9 | -0.3 | 10.2
COc1ccc(-c2noc(=O)n2Cc2ccccc2Cl)cc1 | -4.7 | -8.4 | 24.1 | -2.3 | 18.7 | 4.0
COc1ccc(C(=O)Nc2nnc(-c3cccs3)s2)cc1 | 7.3 | 55.3* | -131.1 | 0.3 | -185.2 | -12.1
COc1ccc(C(CCNCc2ccc(OC(C)C)cc2)c2ccccc2OC)cc1 (configuration not stated) | 8.7 | -17.2 | 101.9* | 6.9 | 11.5 | -26.4
COc1ccc(CC2(C)OC(c3ccc(Cl)cc3)=NN2C(C)=O)cc1 (configuration not stated) | -15.5 | 3.3 | 23.8 | -0.8 | 9.0 | 4.1
